# PubChem BioAssay (Tox21)
# The source made the active and inactive calls. A call without a number means that no potency is given here. The call rests on the fitted dose curve.
# Molecular target: Gonadotropin-releasing hormone receptor (Homo sapiens) (UniProt P30968)
# Experiment: Human gonadotropin-releasing hormone receptor (GnRHR) small molecule agonists, calcium flux assay in GnRHR-HEK293 cells (AID 1920063); further: nearly all actives have a fitted effect of over 35% in size
# Conditions: calcium flux fluorescence, agonist mode; series mostly up to 57.6 µM
# Outline: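 We seeded human GnRHR-expressing HEK293 cells for 18 hours, loaded them with calcium dye for an hour at 37 C, added test compounds, and recorded fluorescence intensity kinetically for three minutes.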
# Chain of Gonadotropin-releasing hormone receptor (Homo sapiens) (P30968 whole entry, looked up): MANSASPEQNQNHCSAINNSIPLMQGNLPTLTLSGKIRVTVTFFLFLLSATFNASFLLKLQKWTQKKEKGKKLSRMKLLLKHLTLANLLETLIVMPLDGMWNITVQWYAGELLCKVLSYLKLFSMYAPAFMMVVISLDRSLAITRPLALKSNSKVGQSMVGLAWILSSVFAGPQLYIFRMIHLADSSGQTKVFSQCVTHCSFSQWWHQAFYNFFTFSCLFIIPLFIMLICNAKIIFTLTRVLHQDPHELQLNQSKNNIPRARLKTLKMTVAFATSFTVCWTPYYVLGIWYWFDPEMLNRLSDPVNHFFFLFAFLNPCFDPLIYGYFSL
row,Compound,Potency
1,CC(C)[N+](C)(CCC(C(N)=O)(c1ccccc1)c1ccccc1)C(C)C,inactive
2,O=C(Cl)CCl,inactive
3,COC(=O)c1ccccc1N,inactive
4,CN(C)NC(=O)CCC(=O)O,inactive
5,CN(C)C(=O)C(c1ccccc1)c1ccccc1,inactive
6,ClCc1ccccn1,inactive
7,CCCOC(=O)c1ccccc1C(=O)OCCC,inactive
8,Cc1ccc(N)c(N)c1,inactive
9,N#CC1(N=NC2(C#N)CCCCC2)CCCCC1,inactive
10,C=C(C)C(=O)OCC(CC)CCCC (stereo not drawn),inactive
11,O=C(CCN1CC1)OCC(CO)(COC(=O)CCN1CC1)COC(=O)CCN1CC1,inactive
12,CCCCOC(=O)c1ccccc1C(=O)OCCCC,inactive
13,CC(O)CN(CC(C)O)CC(C)O (stereo not drawn),inactive
14,CN(N=O)C(N)=O,inactive
15,CCOC(=O)c1cncn1C(C)c1ccccc1 (stereo not drawn),inactive
16,CCN(CC)c1ccccc1,inactive
17,CCOc1nc(F)cc2nc(S(=O)(=O)Nc3c(Cl)cccc3Cl)nn12,inactive
18,O=[N+]([O-])c1ccccc1O,inactive
19,Nc1ccc(N=Nc2ccc(-c3ccc(N=Nc4c(S(=O)(=O)O)cc5cc(S(=O)(=O)O)c(N=Nc6ccccc6)c(O)c5c4N)cc3)cc2)c(N)c1,inactive

row,Compound,Potency
1,c1ccc(P(c2ccccc2)c2ccccc2)cc1,inactive
2,CCCCCBr,inactive
3,c1ccc2c(c1)sc1ccccc12,inactive
4,COc1ccc2c3c1O[C@H]1[C@H](O)CC[C@H]4[C@@H](C2)N(C)CC[C@@]341,inactive
5,CN(C)CCc1c[nH]c2cccc(OP(=O)(O)O)c12,inactive
6,CC(Cl)C(=O)O (stereo not drawn),inactive
7,Clc1ccc(Cl)cc1,inactive
8,FC(F)(F)c1ccc(Cl)cc1,inactive
9,CCCCCCCCCBr,inactive
10,COC(=O)NS(=O)(=O)c1ccc(N)cc1,inactive
11,CC(O)CN1CCN(CC(=O)[O-])CCN(CC(=O)[O-])CCN(CC(=O)[O-])CC1.[Gd+3] (stereo not drawn),inactive
12,Nc1cnn(-c2ccccc2)c(=O)c1Cl,inactive
13,Cl[C@H]1OCCO[C@@H]1Cl,inactive
14,O=[N+]([O-])c1cc(Cl)ccc1Cl,inactive
15,c1nc[nH]n1,inactive
16,COC[C@H](C)N(C(=O)CCl)c1c(C)csc1C,inactive
17,CCC(=O)Nc1ccc(Cl)c(Cl)c1,inactive
18,C=C(C)C(=O)OCC1CO1 (stereo not drawn),inactive
19,O=C(NC(=O)c1c(F)cccc1F)Nc1cc(Cl)c(OC(F)(F)C(F)C(F)(F)F)cc1Cl (stereo not drawn),inactive
